Methyltransferases = Primary Screen for Target Class Profiling of Small Molecule Inhibitors of Methyltransferases. actives 3.9% (n = 25,000). calls only at 40 µM. AID 1745853, 2022. purified enzyme, MTase-Glo SAH luminescence; hits give low values; call rule not given here
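Each enzyme was assayed with SAM and its substrate. SAH formation detected by MTase-Glo luminescence; single-point 40 uM screen[…].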
Active calls of the source: *; i = inactive; + = active, no number; ! = not confirmed by another sample. The full list was thinned out, with hits kept by preference. % is set by controls: 0 for no effect and ±100 for the full control effect.

SMILES	Methyltransferases
Oc1ccc(CC2NCCc3cc(O)c(O)cc32)cc1 (configuration not stated)	i
Cc1ccccc1CN1C(=O)c2cc3ccccc3n2CC1(C)C(=O)NCCC(C)C (configuration not stated)	i
O=c1[nH]c2ccc(S(=O)(=O)NCCc3ccc(Cl)cc3)cc2[nH]1	i
CN1C(=O)c2cc(C(=O)NCc3ccc(F)cc3)nn2CC1(C)C(=O)NCc1ccccc1 (configuration not stated)	i
CC1=CC(=O)CC(C)(C)C1CCC(C)OC1OC(COC(=O)c2cc(O)c(O)c(O)c2)C(O)C(O)C1O (configuration not stated)	+
CCCn1c(=O)c2ccc(C(=O)NC3CCCC3)cc2n2c(=O)n(Cc3cccc(C)c3)nc12	i
O=C(c1cccc([N+](=O)[O-])c1)N1CCc2c(c3ccccc3n2CC2CC2)C1	i
Cn1nccc1CN1CC2(C1)C(=O)Nc1ccccc12	i
CC(C)CCNC(=O)C1(C)Cn2nc(C(=O)N3CCN(c4ccccc4F)CC3)cc2C(=O)N1C (configuration not stated)	i
Nc1ncnc2c1c(-c1ccc(Oc3ccccc3)cc1)nn2[C@@H]1CCCNC1	+
O=C(NCc1ccccc1Cn1cccn1)c1ccc2cccc(F)c2n1	i
CCC(C)NC(=O)c1ccc2c(=O)n(CC(C)C)c3nn(C)c(=O)n3c2c1 (configuration not stated)	i
CN(c1ccccc1CNc1nc(Nc2ccc3c(c2)CC(=O)N3)ncc1C(F)(F)F)S(C)(=O)=O	+
Cc1ccc(C)c(Cn2nc3n(CC(C)C)c(=O)c4ccc(C(=O)NC(C)C)cc4n3c2=O)c1	i
O=C(NC1CCCCC1)C1c2cccn2-c2sc3c(c2C(=O)N1c1ccc(Cl)cc1)CCCC3 (configuration not stated)	i
Cc1[nH]cnc1C1CCN(c2nc3cccc4c3n2CCC4=O)CC1	+
CCCN1C(=O)c2cc(C(=O)NCCCN3CCN(C)CC3)nn2CC1(C)C(=O)NC1CCCC1 (configuration not stated)	i
CCCCOc1ccccc1-c1cc2n(n1)CC(C)(C(=O)NC1CCCCCC1)N(CC)C2=O (configuration not stated)	i
COc1ccc(NC(=O)c2nc3sccn3c2-c2cccc(OC)c2)cc1	i
CC1(C(=O)NC2CCCCC2)Cn2c(cc3ccccc32)C(=O)N1C1CCN(Cc2ccccc2)CC1 (configuration not stated)	i
CCOc1ccccc1CNC(=O)C(C)n1ccc2cc(S(=O)(=O)N3CCCCC3)ccc21 (configuration not stated)	i
CC1(C)CCC2=C(O1)c1ccccc1C(=O)C2=O	+
CC1(C(=O)NC2CCCC2)Cn2c(cc3ccccc32)C(=O)N1Cc1ccccc1F (configuration not stated)	i
COC(=O)COc1ccc2c(-c3ccccc3)cc(=O)oc2c1C	i
CCC(=O)N1CCOc2c(cc(-c3ccc(OC)c(OC)c3)cc2OC[C@H]2CCCN(C)C2)C1	+!
SMILES	Methyltransferases
O=C(NCc1ccccn1)C1CCN(c2cc(C3CC(O)C3)ncn2)CC1 (configuration not stated)	i
COc1ccc(/C=C/C(=O)O[C@@H]2[C@@H](OC(C)=O)[C@@H](OC(C)=O)[C@H](O[C@H]3[C@@H]4C=CO[C@@H](O[C@@H]5O[C@H](CO)[C@@H](O)[C@H](O)[C@H]5O)[C@@H]4[C@@]4(CO)O[C@@H]34)O[C@H]2C)cc1O	+
Cc1[nH]c2ccccc2c1C(=O)Cn1nc2n(Cc3ccc(F)cc3)c(=O)c3ccccc3n2c1=O	i
CCC(C)NC(=O)c1ccc2c(=O)n(C(C)C)c3nn(CC(=O)Nc4ccc(F)cc4)c(=O)n3c2c1 (configuration not stated)	i
Cc1ccc(C)c(N2CCN(C(=O)CN(C)S(=O)(=O)c3ccc4[nH]c5c(c4c3)CCCC5)CC2)c1	i
CC(C)(C)c1nn2c(SCC(=O)Nc3cccc(Cl)c3)nnc2[nH]c1=O	i
CC1(C(=O)NC2CCCCCC2)Cn2nc(-c3ccco3)cc2C(=O)N1Cc1ccccc1F (configuration not stated)	i
O=C(Nc1nc2ccccc2n1CCc1ccccc1)c1ccccc1	i
CCc1cc2c(cc3n2CC(C)(C(=O)NC2CCC(C)CC2)N(CCN(CC)CC)C3=O)s1 (configuration not stated)	i
CC1CCC/C=C/C(=O)c2c(O)cc(O)cc2CC(=O)O1 (configuration not stated)	i
CC(C)CCNC(=O)N1CCn2cccc2C1C(C)C (configuration not stated)	i
CC(C)Cn1c(=O)c2cc(F)ccc2n2c(SCC(=O)Nc3ccc(F)cc3)nnc12	i
CCCN1C(=O)c2ccc(-c3ccco3)n2CC1(C)C(=O)NC1CCCCCCC1 (configuration not stated)	i
Cn1c2c(c3ccccc31)C(C(=O)NCc1ccccc1)N(Cc1ccccc1Cl)C(=O)CS2 (configuration not stated)	i
CCCn1c(=O)c2ccc(C(=O)NC(C)C)cc2n2c(=O)n(CC(=O)Nc3ccc(Cl)cc3)nc12	i
CCCn1c(=O)c2cc(Cl)ccc2n2c(=O)n(CC(=O)Nc3ccc(F)cc3)nc12	i
Cc1ccc(Cn2c(=O)c3ccccc3n3c(SCC(=O)NC4CCCCC4)nnc23)cc1	i
CC1(C(=O)NC2CCCCCC2)Cn2nc(C3CC3)cc2C(=O)N1Cc1cccc(Br)c1 (configuration not stated)	i
CCN1CCN(C(=O)c2ccc(-c3nnc4ccc(NC(=O)C5CC5)cn34)cc2)CC1	i
CC1(C)CC[C@]2(C(=O)O[C@@H]3O[C@H](CO)[C@@H](O)[C@H](O)[C@H]3O)CC[C@]3(C)C(=CCC4[C@@]5(C)C[C@@H](O)[C@H](O)C(CO)(CO)C5CC[C@]43C)C2[C@@H]1O (some centres not stated)	+
C=C1CC2OC(=O)C(=C)C2C(OC(=O)/C(C)=C\C)CC2(C)OC1=CC2=O (configuration not stated)	i
COc1ccc2c(c1)c(NC(C)=O)c1n2CC(C)(C(=O)NC2CCCCCC2)N(CCC(C)C)C1=O (configuration not stated)	i
COc1ccccc1-c1cccc(CN2CCC(NC(C)=O)CC2)c1	i
CCCn1c(=O)c2ccc(C(=O)NC(C)C)cc2n2c(=O)n(Cc3ccc(C)cc3)nc12	i
Cc1ccc(C(=O)Nc2ccc(S(=O)(=O)O)c3cc(S(=O)(=O)O)cc(S(=O)(=O)O)c23)cc1NC(=O)c1cccc(NC(=O)Nc2cccc(C(=O)Nc3cc(C(=O)Nc4ccc(S(=O)(=O)O)c5cc(S(=O)(=O)O)cc(S(=O)(=O)O)c45)ccc3C)c2)c1	+
SMILES	Methyltransferases
COc1ccccc1CCN1C(=O)c2ccc(-c3ccco3)n2CC1(C)C(=O)NC1CCCCC1 (configuration not stated)	i
Cc1ccc(C)c(Cn2nc3n(Cc4ccccc4)c(=O)c4ccccc4n3c2=O)c1	i
COc1ccc(C(=O)Cn2nc3n(Cc4ccc(F)cc4)c(=O)c4ccccc4n3c2=O)cc1	i
Nc1ccc(-c2cnc(N)c(-c3ccc(Cl)cc3)c2)cn1	+
C[C@@H]1O[C@@H](O[C@H]2[C@H](OC(=O)C34CCC(C)(C)CC3C3=CCC5C6(C)CC(O)C(O[C@@H]7O[C@H](CO)[C@@H](O)[C@H](O)[C@H]7O)C(C)(C(=O)O)C6CCC5(C)C3(CO)CC4)O[C@H](C)[C@H](O)[C@@H]2O)[C@H](O)[C@H](O)[C@H]1O[C@@H]1OC[C@@H](O)[C@H](O)[C@H]1O (some centres not stated)	+
O=C(Nc1ccc(F)c(Cl)c1)c1cnc(-c2ccccc2)nc1-c1ccncc1	i
CCOC(=O)Nc1ccc(NCc2ccc(F)cc2)nc1N	+
Cn1c(=O)c2ccc(C(=O)NC3CCCC3)cc2n2c(=O)n(CC(=O)NC3CCCCC3)nc12	i
COCCCNc1nc2c(S(=O)(=O)c3ccc(C)c(C)c3)nnn2c2ccccc12	i
COc1cccc(N2C(=O)c3cc4ccccc4n3CC2(C)C(=O)NCCC(C)C)c1 (configuration not stated)	i
CN(C)CCN1C(=O)c2cc3occc3n2CC1(C)C(=O)NC1CCCCC1 (configuration not stated)	i
Cc1nn(-c2ccccc2)c(C)c1/C=N/N1CCN(Cc2ccccc2)CC1	i
CCOc1ccccc1CN1C(=O)c2cc(C(C)(C)C)nn2CC1(C)C(=O)NC1CCCCC1 (configuration not stated)	i

Source: PubChem BioAssay (National Center for Advancing Translational Sciences (NCATS))
